# LANA DNA inh – blocks KSHV LANA C-terminal domain binding to DNA | actives 0.078% (n = 340,000) | AID 504423 | MBP-C-LANA/FAM-LBS DNA binding, fluorescence polarization | inhibition, % at 9 µM;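 active means highest replicate inhibition at or above 60% at 9 µM, even if other replicates fall short; inactive means all replicates below 60% inhibition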;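 further: 0% = neutral control wells and 100% = 4 µM acridine orange control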
# E coli Lon inh – E. coli protease La inhibition; AID 602123; P0A9M0; purified E. coli Lon protease, fluorescence polarization; actives 0.42% (n = 360,000); inhibition, % at 7.94 µM; in the data active means inhibition above about 13%, passing the limit was not always enough;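 further: 0% = enzyme with probe and DMSO and 100% = no enzyme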
# RTF Ca sens act – increases calcium sensitivity of human cardiac regulated thin filaments; P19429+P45379; IANBD-labeled TnC RTF fluorescence at EC20 calcium; 0% EC20 calcium, 100% full calcium; activation, % at 7.2 µM; actives 0.24% (n = 340,000); AID 493008;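 active means activation above the mean over all tested compounds plus 3 SD, cut at about 30% in these data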;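 further: rise in fluorescence read as greater calcium sensitivity of cardiac thin filaments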
# Keap1 Nrf2 FP – Keap1-Nrf2 (human) interaction inhibition. Q14145. Keap1 Kelch-Nrf2 peptide fluorescence polarization, 1536-well. inhibition, % at 9.4 µM. actives 0.15% (n = 340,000); in the data active means inhibition above about 12%;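 further: human Keap1 Kelch domain with fluorescein labeled Nrf2 9mer peptide probe; 0% = neutral control wells and 100% = peptide positive control; higher means more block of Keap1 binding to Nrf2 peptide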
# Target sequence (Q14145 whole entry, looked up, the tested form may be a part): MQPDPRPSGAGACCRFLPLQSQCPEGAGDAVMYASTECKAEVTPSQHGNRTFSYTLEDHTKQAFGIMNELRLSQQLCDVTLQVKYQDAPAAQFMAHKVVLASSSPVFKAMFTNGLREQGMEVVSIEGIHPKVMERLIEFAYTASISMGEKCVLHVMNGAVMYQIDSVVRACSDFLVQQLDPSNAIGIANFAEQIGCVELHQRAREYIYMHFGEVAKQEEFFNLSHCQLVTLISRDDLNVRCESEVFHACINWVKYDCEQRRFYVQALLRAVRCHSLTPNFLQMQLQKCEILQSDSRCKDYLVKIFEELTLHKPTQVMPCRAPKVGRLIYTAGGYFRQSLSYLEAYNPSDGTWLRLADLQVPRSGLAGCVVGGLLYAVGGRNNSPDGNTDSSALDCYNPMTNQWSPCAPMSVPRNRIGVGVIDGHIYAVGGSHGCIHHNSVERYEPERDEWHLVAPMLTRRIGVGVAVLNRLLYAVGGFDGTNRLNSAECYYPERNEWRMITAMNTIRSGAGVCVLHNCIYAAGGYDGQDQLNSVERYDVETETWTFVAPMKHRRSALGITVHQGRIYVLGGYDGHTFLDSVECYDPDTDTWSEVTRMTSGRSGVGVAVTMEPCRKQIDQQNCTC
# RTF Ca sens inh – cardiac RTF calcium desensitization. P19429+P45379. IANBD-labeled cardiac RTF, Ca2+ fluorescence. inhibition, % at 7.15 µM. actives 0.12% (n = 340,000);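 active means inhibition above the mean inhibition of all tested compounds plus 3 SD, cut at about 17% in these data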;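 further: assay run at fixed EC70 calcium of 1.6 mM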
# eLon confirm – E. coli Lon inhibition confirmation | shares compounds with E coli Lon inh | purified E. coli Lon, fluorescence polarization | actives 31% (n = 1,400) | inhibition, % at 7.94 µM; in the data active means inhibition above about 16%;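 further: 0% = enzyme with probe and DMSO and 100% = no enzyme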
# * marks the source's active call; other numbers are inactive results; ? = inconclusive; / = no result shown; + = active, no number. The list is not random: actives were taken first. Their share in the collection is about 0.82%.
SMILES,LANA DNA inh,E coli Lon inh,RTF Ca sens act,Keap1 Nrf2 FP,RTF Ca sens inh,eLon confirm
CN1CCCc2cc3c(C(F)(F)F)cc(=O)oc3nc21,-21,27*,38*,?,-58,103*
O=C(NCc1ccncc1)C(F)(F)C(F)(F)C(=O)NCc1ccncc1,1,17*,7,1,9,-4
Cc1cnc(C)c(Nc2nc(C(N)c3ccccc3)cs2)n1 (stereo unspecified),/,-10,/,/,/,/
COc1cc(NC(=O)C2(C)CCCN2C)cc(OC)c1OC (stereo unspecified),/,10,/,/,/,/
C[C@H]1CN([C@@H](C)CO)C(=O)CCCn2cc(nn2)CO[C@@H]1CN(C)C(=O)Nc1cccc(F)c1,/,-2,/,/,/,/
NNC(=O)CNC(=O)c1ccccc1F,0,53*,-3,1,-10,-4
COC(=O)N1CCCC(c2cc(C(=O)Nc3ccccc3Cl)no2)C1 (stereo unspecified),/,52*,/,/,/,1
CN(C)Cc1csc(NC(=O)Nc2ccccc2Oc2ccccc2)n1,/,86*,/,/,/,6
Cc1cc(C)c(S(=O)(=O)NC2CCN(Cc3ccccc3)CC2)c(C)c1,0,-9,0,1,-2,/
CC1CCCC(C)N1C(=O)COc1ccc(C(=O)Nc2ccccc2N2CCOCC2)cc1 (stereo unspecified),-1,20*,3,-5,-7,12
O=C(NC12CC3CC(CC(C3)C1)C2)c1cnccn1,7,15*,1,2,-6,-22
CN1CCc2cc3c(c4c2[C@H]1[C@H](O)c1ccccc1-4)OCO3,6,59*,-2,4,-21,27*
Cc1cc2cc(C=C(C#N)C#N)c(Cl)nc2cc1C,29,89*,18,10,-53,39*
CC(=O)Nc1ccc(S(=O)(=O)NCc2ccc(C)cc2)cc1,1,5,-3,-6,2,/
COc1cc(CNC(=O)c2cc(-c3ccc(F)cc3OC)n[nH]2)cc(OC)c1,/,-9,/,/,/,/
COc1ccc(Cl)cc1S(=O)(=O)N1CCC(C(=O)NCC2CCCO2)CC1 (stereo unspecified),2,-13,-4,-2,6,/
COc1ccccc1N(CC(=O)NC1CCCC1)C(=O)CCC(=O)Nc1ccccn1,1,18*,-3,6,-17,-18
COc1ccc(NC(=O)c2cc(Br)c(Br)s2)cn1,10,-4,7,0,-1,/
CCOC(=O)C1=CCC(c2ccccc2C(F)(F)F)N(S(=O)(=O)c2ccc(C)cc2)C1 (stereo unspecified),/,1,/,/,/,/
CCCc1cc(=O)n2nc(N3CCC(C(=O)N4CCN(c5cccc(OC)c5)CC4)CC3)sc2n1,-1,24*,0,-3,-5,1
Cc1ccccc1-n1ccnc1SCC(=O)Nc1cccc(S(=O)(=O)NC2=NCCC2)c1,0,17*,1,0,-8,-1
CC(C)CN(C(=O)Cn1c(Cl)nc2c1c(=O)n(C)c(=O)n2C)C1CCS(=O)(=O)C1 (stereo unspecified),0,16*,-2,-1,-7,0
Cc1ccc2c(c1)c1c(n2CC(O)CNC2CCCCC2)CCCC1 (stereo unspecified),2,28*,12,-1,-3,6
COc1ccc(NC(=O)C2(C)Cc3c(-c4ccc(N(C)C)cc4)ccnc3O2)cn1 (stereo unspecified),/,1,/,/,/,/
COc1ccccc1C(=O)Nc1nnc([C@H]2C[C@H](O)[C@@H](CO)O2)s1,/,8,/,/,/,/
SMILES,LANA DNA inh,E coli Lon inh,RTF Ca sens act,Keap1 Nrf2 FP,RTF Ca sens inh,eLon confirm
CCOc1ccc(Cl)cc1-c1cc(C(=O)NCc2ccccc2OC)[nH]n1,/,1,/,/,/,/
Cc1ccc2[nH]c3ccccc3c(=O)c2c1,1,-4,2,-5,-7,/
Cc1cc(C)n2nc(C)c(Br)c2n1,-1,2,7,-4,-3,/
COc1ccc(NC(=O)Nc2sc(NS(=O)(=O)c3ccccc3)nc2C)cc1,0,14*,13,-5,0,-3
COc1ccc(CN2CCC(CO)(Cc3ccccc3C(F)(F)F)CC2)c(F)c1,1,20*,-3,0,-10,0
CCC(C)(C)n1nnnc1C(C(C)C)N(Cc1ccco1)Cc1cc2cc3c(cc2[nH]c1=O)OCO3 (stereo unspecified),0,36*,1,-10,-15,52*
S=C(Nc1ccc2nc(-c3ccccn3)c(-c3ccccn3)nc2c1)N1CCOCC1,9,20*,13,1,-13,7
Cc1ccc(C(=O)NCCN2CCC(n3c(=O)[nH]c4ccccc43)CC2)cc1C,/,-1,/,/,/,/
O=C(CCCn1c(=O)c2sccc2n(Cc2cc(=O)n3ccccc3n2)c1=O)NCc1ccco1,-2,15*,-4,-4,-7,0
O=C(NC(=S)Nc1ccc2c(c1)OCCO2)c1ccccc1F,0,36*,0,-2,-1,-3
Cc1ccc(S(=O)(=O)NC(=O)NCc2ccc(Cl)cc2)cc1,-1,16*,-6,-2,-3,6
CCCCn1c(N)c(Br)c(=O)[nH]c1=O,1,-3,3,2,0,/
Cc1cc(Br)cn2c(Cc3ccsc3)c(-c3ccccc3)nc12,/,24*,/,/,/,3
CCCc1nc2ccc(C)cn2c1Cc1ccc(OC)cc1C,/,-10,/,/,/,/
CCOC(=O)/C(C#N)=C(C)/C=C1\Sc2ccccc2N1CC,10,42*,169*,9,-2,-261
Cc1ccc(N2CCN(c3ccc(NCc4nc5ccccc5n4C)cc3)CC2)cc1,2,45*,0,-2,-7,5
CCN(CC)C(=O)[C@H]1CC(CC(=O)NCCCN(C)C)C(=O)N2CCc3c([nH]c4ccc(OC)cc34)[C@]12C (stereo partly specified),1,+,-1,-1,-5,-6
O=C(CCN1C(=O)/C(=C/c2ccc(F)cc2)SC1=S)NNC(=O)c1cccnc1,-3,-13,2,-5,-3,/
Cc1c(NC(=O)c2cc3ccccc3o2)cccc1-n1cnnn1,/,-10,/,/,/,/
COc1ccc(C2(c3ccc(OC(C)=O)cc3OC(C)=O)CC(c3ccccc3)NC(=S)N2)cc1 (stereo unspecified),0,21*,6,-1,-2,12
Cc1cccc(C)c1-n1nnnc1C(c1ccccc1OC(F)(F)F)N1CCN(C/C=C/c2ccccc2)CC1 (stereo unspecified),/,-3,/,/,/,/
Cc1cscc1-c1ccc(C(=O)Nc2c(C)cccc2C)o1,/,1,/,/,/,/
CC(=O)ON1C(C)(C)CC(OC(=O)c2ccccc2)CC1(C)C,0,-5,-2,0,-5,/
Cc1ccc(S(=O)(=O)CNC(=S)c2ccc3ccccc3c2)cc1,0,20*,-1,0,-4,12
COc1ccc(C2Nc3ccccc3NC3=C2C(=O)CC(C)(C)C3)cc1O (stereo unspecified),6,19*,2,4,-6,9
CCOCCCNC(=O)C(NC(=O)c1ccccc1O)c1ccc(Cl)cc1 (stereo unspecified),-1,18*,4,-6,-5,-19

# Screening data deposited in PubChem by several laboratories.
